Screens as filed in PubChem BioAssay.
In the library only some 22% were active in any assay of this set; here they are far more common.
CYP2C9 activ – increases human cytochrome P450 2C9 activity; 96,000 compounds, 1.4% hits; P11712; activation factor at 5 µM; recombinant CYP2C9, luciferin-H conversion, luminescence; active compounds read high; factor 1 = untreated enzyme, 0 = blocked;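 active = activation factor of 2 or more for CYP2C9 at a 5 µM dose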
Target sequence (P11712 whole entry, looked up): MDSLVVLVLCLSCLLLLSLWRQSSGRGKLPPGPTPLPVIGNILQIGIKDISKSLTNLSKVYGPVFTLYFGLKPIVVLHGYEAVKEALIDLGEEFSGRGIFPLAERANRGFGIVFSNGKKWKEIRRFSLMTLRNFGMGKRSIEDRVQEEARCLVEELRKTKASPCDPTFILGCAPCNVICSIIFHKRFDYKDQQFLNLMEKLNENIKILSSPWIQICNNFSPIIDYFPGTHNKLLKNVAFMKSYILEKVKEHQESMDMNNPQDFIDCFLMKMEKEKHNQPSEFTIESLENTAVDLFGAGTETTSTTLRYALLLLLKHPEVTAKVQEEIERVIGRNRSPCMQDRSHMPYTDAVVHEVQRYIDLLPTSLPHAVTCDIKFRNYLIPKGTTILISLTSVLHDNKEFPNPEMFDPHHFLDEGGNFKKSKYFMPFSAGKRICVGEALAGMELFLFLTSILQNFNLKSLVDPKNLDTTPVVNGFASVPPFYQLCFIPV
E-sel TNF inh – TNF alpha driven E-selectin expression inhibition | HUVEC TNFa-induced E-selectin immunofluorescence, high content | inhibition, % at 2 µM | 120,000 compounds, 0.71% hits;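 active = inhibition above the batch mean plus 3 SD, and confirmed as a hit on visual image review, cut at about 43% in these data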
F-actin modifier – modifiers of cytoskeleton assembly | AID 836 | inhibition, % at 2 µM | HUVEC TNFa F-actin phalloidin imaging, high content | 91,000 compounds, 0.18% hits;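 active = inhibition above the batch mean plus 3 SD and confirmed as a hit by visual image inspection, cut at about 30% in these data, passing the limit was not always enough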
CYP2C19 inhib – human CYP2C19 inhibition; CYP2C19 Supersomes, luciferin-H EGE luminescence, 30 min; 96,000 compounds, 21% hits; inhibition, % at 5 µM; P33261;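 active = CYP2C19 inhibition above a set limit at 5 µM in the primary screen, cut at about 50% in these data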
CYP2C9 inhib – human CYP2C9 inhibition. P11712. CYP2C9 Supersomes, luciferin-H conversion, luminescence. inhibition, % at 5 µM. 96,000 compounds, 20% hits. AID 777;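 active = blocking of liver enzyme CYP2C9 beyond about 50% at 5 µM, limit read from the data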
CYP2C19 act – activators of human cytochrome P450 2C19 | recombinant CYP2C19, luciferin-H EGE luminescence; active compounds read high; 0 = fully inhibited enzyme, 1 = untreated enzyme | 96,000 tested, under 10 active | P33261 | activation factor at 5 µM | AID 1025;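 active = activation factor of at least 2 at 5 µM in the primary screen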
Large screens that a line does not name were inactive.

O=C(NCc1cccnc1)c1ccc(Cl)c(Cl)c1	CYP2C19 inhib 75
COc1ccc(C(=O)N2CCc3cc(OC)c(OC)cc3C2c2cccc([N+](=O)[O-])c2)cc1OC (stereo not given)	CYP2C9 inhib 69
CS(=O)(=O)N(Cc1ccccc1)c1ccccc1C(=O)Nc1ccccc1C(=O)NCc1ccco1	CYP2C19 inhib 89, CYP2C9 inhib 84
C=CCn1c(SCc2c(F)cccc2Cl)nnc1-c1ccco1	CYP2C19 inhib 96.0
Cc1cccc(N(C(=O)CCC(=O)Nc2cc(C)on2)C(C(=O)NC2CCCC2)c2ccncc2)c1 (stereo not given)	CYP2C19 inhib 81, CYP2C9 inhib 84 (no result: E-sel TNF inh, F-actin modifier)
Cc1ccc(N(C(=O)Cn2nnc(-c3cccs3)n2)C(C(=O)NC2CCCC2)c2ccncc2)cc1 (stereo not given)	CYP2C9 inhib 54
CS(=O)(=O)N(CC(=O)O)c1ccc(Oc2ccccc2)cc1	none
CN(C)S(=O)(=O)N1CCN(CC(=O)Nc2cc(Cl)ccc2Cl)CC1	E-sel TNF inh inconclusive, CYP2C19 inhib 72 (no result: F-actin modifier)
CCCCn1nnnc1NCc1cccc(OC)c1OC	CYP2C19 inhib 84.7, CYP2C9 inhib 61.9
CCCNC(=O)c1ccc(SC)cc1OC	none (no result: F-actin modifier)
O=C(Nc1ccc(Cl)c(S(=O)(=O)N2CCOCC2)c1)c1cn2ccccc2n1	none (no result: CYP2C9 activ, F-actin modifier, CYP2C19 inhib, CYP2C9 inhib, CYP2C19 act)
O=C1C2CCCN2C(c2ccccc2)N1c1cccc(Cl)c1 (stereo not given)	none
Cc1cc2ncn(C(=O)c3c(-c4ccccc4Cl)noc3C)c2cc1C	none
O=C(O)c1cccc(NCc2cccnc2)c1	none
Cc1ccc(-n2c(O)c(C=NC3CCS(=O)(=O)C3)c3ccccc3c2=O)cc1 (stereo not given)	none
COC(=O)c1ccccc1NC(=O)CN1C(=O)c2ccccc2S1(=O)=O	none
O=C(CN(Cc1ccccc1)C(=O)c1cc2c(s1)CCC2)NCc1cccs1	CYP2C9 inhib 75.3
Cc1cc(C(=O)N2CCOCC2)ccc1[N+](=O)[O-]	none (no result: CYP2C9 activ, F-actin modifier, CYP2C19 inhib, CYP2C9 inhib, CYP2C19 act)
Cn1c(C(=O)NCCCN2CCOCC2)cc2c(=O)n(C)c3ccccc3c21	none
CC(=O)Nc1ccc(C(=O)OCC(=O)N(Cc2ccccc2)C(C)(C)C)cc1	CYP2C19 inhib 79, CYP2C9 inhib 71
COC(=O)c1sc(S(=O)(=O)N2CCN(c3ccccc3)CC2)c(C(=O)OC)c1C	CYP2C19 inhib 89, CYP2C9 inhib 78
CC(C)Oc1ccc(N2CC(C(=O)Nc3ccccc3F)CC2=O)cc1 (stereo not given)	none
COc1ccc(C(=O)Nc2ccc3c(c2)Cc2ccccc2-3)cc1	none
CC(NC(=O)Cc1cccs1)c1ccncc1 (stereo not given)	CYP2C19 inhib 63.7, CYP2C9 inhib 66.0
Cc1ccc(CCc2nnc(SCC(=O)Nc3cccc(Cl)c3)n2-c2ccccc2)o1	none (no result: CYP2C9 activ, F-actin modifier, CYP2C19 inhib, CYP2C9 inhib, CYP2C19 act)
CN(C)S(=O)(=O)N1CCN(c2cccc(Cl)c2)CC1	none
O=C(Cn1cnc2c(cnn2-c2ccccc2)c1=O)N1CCN(c2ccc(F)cc2)CC1	none (no result: F-actin modifier)
CCOC(=O)CNC(=O)CSc1nc2ncc(Br)cc2[nH]1	CYP2C9 inhib 64
O=C(Cc1sc(-c2ccccc2)nc1-c1ccccc1)Nc1ccccc1	CYP2C9 inhib 52 (no result: E-sel TNF inh)
CCC(=O)Nc1cc2c(cc1C(C)=O)OCCO2	none (no result: CYP2C9 activ, CYP2C19 inhib, CYP2C9 inhib, CYP2C19 act)
CCn1c(SCC(=O)Nc2ccc3c(c2)oc2ccccc23)nnc1-c1ccc(N)cc1	CYP2C9 inhib 78 (no result: F-actin modifier)
CC(=O)c1c(N2CCOCC2)nc(=O)n(-c2ccccc2)c1C	none (no result: F-actin modifier)
COc1ccc(NC(=O)CN2CCC3(O)CCCCC3C2c2cc(OC)ccc2OC)cc1 (stereo not given)	CYP2C19 inhib 71, CYP2C9 inhib 80
CC1(c2ccccn2)Nc2ccccc2-c2nc3ccccc3n21 (stereo not given)	CYP2C19 inhib 69, CYP2C9 inhib 52 (no result: E-sel TNF inh)
O=C1Nc2cc(Cl)c(Cl)cc2N(O)N1c1ccc(Cl)c(Cl)c1	CYP2C9 inhib 54
Clc1ccc(OCc2nn3c(-c4ccco4)nnc3s2)cc1	none (no result: E-sel TNF inh)
COc1ccc(CN(Cc2cccnc2)C(=S)NCCc2ccccc2)cc1OC	CYP2C19 inhib 96, CYP2C9 inhib 94
Cc1ccc(N2CCN(C(=O)c3ccccc3NC(=O)C3CC=CCC3C(=O)O)CC2)cc1 (stereo not given)	CYP2C19 inhib 52
CC1(O)CC(=O)N(c2ccccc2)O1 (stereo not given)	none (no result: E-sel TNF inh)
COc1nnc(-c2ccc(N3CCCCC3)c(NC(=O)C3CCCCC3)c2)c2ccccc12	none
Cn1c(=O)c2cc(NC(=O)c3ccccc3Cl)c(=O)oc2n(C)c1=O	none (no result: F-actin modifier)
COc1ccc(NC(=O)c2cc(Cl)ccc2NC(=O)c2ccco2)c(OC)c1	CYP2C19 inhib 73, CYP2C9 inhib 94
Cc1ccccc1CS(=O)(=O)CCC(=O)N1CCN(c2ccc(N3CCOCC3)nn2)CC1	none
Cc1cccc(NC(=O)c2cc(NC(=O)CCCC(=O)O)ccc2Cl)n1	none
CCOC(=O)Cc1csc(NC(=O)c2csc3c2CCCC3)n1	CYP2C19 inhib 65, CYP2C9 inhib 75 (no result: F-actin modifier)
Cn1cc(SCC(=O)Nc2ccc3c(c2)OCO3)c2ccccc21	CYP2C19 inhib 100, CYP2C9 inhib 65 (no result: E-sel TNF inh)
CCOC(=O)c1cnc2ccccc2c1Nc1ccc2c(c1)OCCO2	none (no result: CYP2C9 activ, F-actin modifier, CYP2C19 inhib, CYP2C9 inhib, CYP2C19 act)
C=C(C)CSc1nnc2n(Cc3ccccc3)c(=O)c3c4c(sc3n12)CCC4	none
O=C(c1ccccc1Cl)N1CCC(c2nc3c(nnn3Cc3ccco3)c(=O)[nH]2)CC1	none (no result: CYP2C9 activ, F-actin modifier, CYP2C19 inhib, CYP2C9 inhib, CYP2C19 act)
CCc1ccccc1NC(=O)CSc1nc2n[nH]c(C)c2c(=N)n1-c1cccc(OC)c1	E-sel TNF inh 54 (no result: CYP2C9 activ, CYP2C19 inhib, CYP2C9 inhib, CYP2C19 act)
Cc1cccc(N2CCN(C(=O)c3ccccc3NC(=O)C3CC=CCC3C(=O)O)CC2)c1 (stereo not given)	none
COc1ccc(S(=O)(=O)NCCC(=O)NCc2ccc(F)cc2)cc1	CYP2C9 activ 2.8
COc1ccc(C)cc1-n1nnnc1SCc1nc2ccccc2s1	CYP2C19 inhib 73, CYP2C9 inhib 78
COc1cccc(NC(=O)N(CCCN2CCOCC2)C(C)c2cc3ccccc3o2)c1 (stereo not given)	CYP2C9 inhib 52
COc1ccc(CCNC(=O)c2cc3sc(Cl)cc3n2C)cc1OC	CYP2C19 inhib 69, CYP2C9 inhib 74 (no result: E-sel TNF inh)
CS(=O)(=O)N(Cc1ccc(Cl)cc1)c1ccc(C(=O)N2CCN(c3ccccc3)CC2)cc1	CYP2C19 inhib 91, CYP2C9 inhib 98
CS(=O)(=O)N1CCN(C(=O)CCC2CCCC2)CC1	none
Cc1ccc(N(CC(=O)NCC2CCCO2)S(C)(=O)=O)cc1Cl (stereo not given)	none
O=C(Nc1c(F)cc(F)cc1Br)c1cc2nc(C(F)F)cc(C(F)F)n2n1	none
CCNC(=O)c1ccccc1-c1nc(-c2ccccc2Cl)no1	CYP2C9 inhib 75.5
C=CCn1c(SCC(=O)c2cc(C)n(C(C)COC)c2C)nc2sc(C)c(C)c2c1=O (stereo not given)	CYP2C19 inhib 89, CYP2C9 inhib 91
Cc1nc2ccc(NC(=O)c3cccc(S(=O)(=O)N4CC(C)OC(C)C4)c3)cc2s1 (stereo not given)	CYP2C19 inhib 71, CYP2C9 inhib 66
O=C(CSc1nccn1-c1cccc(Cl)c1)NC1CCCC1	CYP2C19 inhib 84, CYP2C9 inhib 67
